According to PubChem BioAssay (NCATS):
Results filed as inconclusive are left out. Activity calls are given as the source filed them. Unless noted, calls come from the whole dose curve; as a rule, active = well fitted curve in the direction sought with a large enough effect; inconclusive = small, poorly fitted or top-dose-only effect, or another doubt; inactive = no such curve, though single readings can be large; an effect the other way counts as inactive or inconclusive.

Key:
[1] = Cell Viability - Jurkat (AID 426;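 active = dose-dependent loss of cell ATP signal giving a full or clear fitted curve, ranked by lower potency value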; note: potency is the fitted concentration of half-maximal effect); conditions: qHTS
How it was run: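 Jurkat (clone E6-1, human T-cell leukemia) cells, 5000/well in complete medium, were exposed to compound for 40 hr at 37 °C. Viability was read as intracellular ATP by CellTiter-Glo luminescence; AC50 came from Hill fits of concentration-response data.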

[2] = Cell Viability - NIH 3T3 (AID 541); conditions: NIH 3T3 cell viability, qHTS; activity change, negative = cytotoxicity: at 92.2 µM (top of the series);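 note: plate controls were DMSO alone for no effect and tamoxifen positive control for full effect; nearly all actives have a fitted effect of over 25% in size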
How it was run: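 NIH 3T3 mouse embryo fibroblasts (1000 cells/well) were plated in complete medium and treated with compound for 40 hr at 37 °C. Viability was read as intracellular ATP by CellTiter-Glo luminescence; AC50 values came from Hill-equation fits of concentration-response data.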

[3] = Cell Viability - Mesenchymal (AID 546); conditions: mesenchymal cells viability, qHTS; series mostly up to 91.7 µM;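 note: cells exposed to compound for 40 hours before reading; 0% = DMSO only and -100% = 100 µM tamoxifen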
How it was run: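 Normal human renal glomerulus-derived kidney mesenchymal cells, 1000 per well in complete medium, were treated with compounds for 40 hr at 37 °C. Viability was read as intracellular ATP by CellTiter-Glo luminescence; AC50 values came from Hill-equation fits of qHTS concentration-response data.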

[4] = Cellular Toxicity (caspase-3) MRC-5 (AID 659); conditions: MRC-5 cells, luminescence, normalized: DMSO 0%, 10 µM staurosporine 100%; series mostly up to 91.7 µM
How it was run: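 Luminescence from caspase-cleaved aminoluciferin substrate (Caspase-Glo 3/7, 1 hr RT) reports caspase 3/7 activity in MRC-5 lung fibroblasts after 16 hr compound exposure. Normalized to DMSO basal and 10 uM staurosporine as 100%; AC50 from Hill fits.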

[5] = Cellular Toxicity (caspase-3) NIH 3T3 (AID 666); conditions: NIH 3T3 caspase-3 activation, apoptosis/toxicity; series mostly up to 92.2 µM;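 note: caspase signal read after 16 h compound exposure; 0% = DMSO basal and 100% = 100 µM tamoxifen stimulation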
How it was run: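 Mouse NIH 3T3 fibroblasts (1000 cells/well) were treated with compound for 16 hr at 37°C in complete medium; caspase-3/7 activity was read by Caspase-Glo luminescence. Normalized to DMSO and 100 uM tamoxifen; AC50 from Hill fits.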

[6] = MultiTox-Fluor Cytotoxicity Assay - LYMP1-001 - Dead Cells (AID 946); conditions: LYMP1-001 lymphoblastoid cells, dead-cell protease fluorescence; series mostly up to 92.2 µM;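 note: 0% = DMSO and 100% = tetraoctylammonium bromide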
How it was run: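 AC50 from Hill fit of concentration-response; data normalized to DMSO (basal) and 15 uM tetraoctylammonium bromide (100%). LYMP1-001 lymphoblastoid cells, 2500/well, 16 hr compound at 37 C; dead-cell protease fluorescence, Ex/Em 485/520.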

[7] = MultiTox-Fluor Cytotoxicity Assay - LYMP1-002 - Live Cells (AID 955); conditions: LYMP1-002 lymphoblastoid live-cell protease fluorescence viability; series mostly up to 46.1 µM; note: % is set by controls: 0 for no effect and ±100 for the full control effect
How it was run: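 Human lymphoblastoid LYMP1-002 cells, 2500/well in complete medium, rested 5 hr at 37 C, then exposed to compounds for 16 hr at 37 C. Live-cell protease cleavage of GF-AFC read by fluorescence (Ex/Em 405/510) after 60 min at room temperature; AC50 from Hill fits.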

[8] = Cell Viability - LYMP1-003 - Assay at 24 hr (AID 963); conditions: LYMP1-003 lymphoblastoid cell viability; series mostly up to 92.2 µM;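 note: plate controls were DMSO only for no effect and tetraoctylammonium bromide positive control for full effect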
How it was run: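 Human lymphoblastoid LYMP1-003 cells (2500/well) were rested 5 hr at 37 C, then exposed to compounds in complete medium for 24 hr at 37 C. Cellular ATP was quantified by CellTiter-Glo luminescence, and AC50 values came from Hill fits of concentration-response data.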

[9] = Cell Viability - LYMP2-015 (AID 971); conditions: LYMP2-015 lymphoblastoid cell viability; series mostly up to 92.2 µM;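 note: 0% = DMSO only and full effect = 92 µM tetraoctylammonium bromide; nearly all actives have a fitted effect of over 55% in size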
How it was run: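 Human lymphoblastoid cells (2500/well) in complete medium were preincubated 5 hr at 37 C, then compound-treated 24 hr at 37 C. Intracellular ATP was read by CellTiter-Glo luminescence after 30 min at room temperature; AC50 came from Hill-equation concentration-response fits.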

[10] = Cell Viability - LYMP2-024 (AID 988); conditions: LYMP2-024 lymphoblastoid cell viability; series mostly up to 92.2 µM;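 note: plate controls were DMSO only for no effect and 92 µM tetraoctylammonium bromide for full effect; nearly all actives have a fitted effect of over 60% in size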
How it was run: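 Human lymphoblastoid cells (2500/well) in complete medium were preincubated 5 hr at 37 C, then exposed to compounds for 24 hr at 37 C. Intracellular ATP was read by CellTiter-Glo luminescence; AC50 from Hill-equation fits of concentration-response data.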

[11] = Cell Viability - LYMP1-002 - Assay at 24 hr (AID 993); conditions: LYMP1-002 lymphoblastoid cells viability; series mostly up to 92.2 µM; note: % is set by controls: 0 for no effect and ±100 for the full control effect
How it was run: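 Human lymphoblastoid LYMP1-002 cells, 2500/well in complete medium, were treated with compounds for 24 h at 37 C; intracellular ATP was read by CellTiter-Glo luminescence. AC50 values came from Hill-equation fits of qHTS concentration-response data.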

[12] = target: Vitamin D3 receptor (Homo sapiens) (UniProt P11473); assay: qHTS assay for small molecule agonists of vitamin D receptor signaling (AID 588543; calls by dose curve;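 note: 0% = DMSO basal and 100% = reference agonist control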); conditions: HEK293T VDR-UAS-bla, beta-lactamase ratio, 16 h; series mostly up to 76.8 µM
How it was run: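 Reporter cells (HEK293T, VDR-UAS-bla) were seeded in medium with 2% charcoal-stripped serum and incubated 5 h, then compounds in concentration series were added for 16 h at 37 °C. Stimulation was scaled between DMSO basal and 50 nM 1α,25-dihydroxyvitamin D3.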

[13] = qHTS assay for small molecule disruptors of the mitochondrial membrane potential - 5 hr assay (AID 651755; calls by dose curve; note: % is set by controls: 0 for no effect and ±100 for the full control effect; nearly all actives have a fitted effect of over 40% in size); conditions: JC-1-type ratio dye; series mostly up to 92.2 µM
How it was run: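 HepG2 cells, attached overnight at 37C, were exposed to compound or DMSO for 5 hr at 37C, 5% CO2. Mito-MPS dye was then added for 30 min, and fluorescence read at 490/535 nm (monomers) and 540/590 nm (aggregates).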

[14] = target: Peroxisome proliferator-activated receptor alpha (Homo sapiens) (UniProt Q07869); assay: qHTS assay for small molecule agonists of the peroxisome proliferator-activated receptor alpha (PPARalpha) signaling pathway (AID 651778); conditions: PathHunter PPARalpha complementation, chemiluminescence, 6 h; hits give high values; note: % of control where 0% means no effect
How it was run: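 Cells plated at 2,000/well and held overnight at 37 C, 5% CO2, then compound added by pin tool for 6 hr; after PathHunter detection reagent and 60 min at room temperature, chemiluminescence from enzyme complementation was read.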

[15] = target: Nuclear receptor ROR-gamma (Homo sapiens) (UniProt P51449); assay: qHTS assay for small molecule antagonists of the retinoid-related orphan receptor gamma (ROR-gamma) signaling pathway (AID 651802); conditions: ROR-gamma antagonist cell reporter assay; series mostly up to 92.2 µM; note: % is set by controls: 0 for no effect and ±100 for the full control effect; nearly all actives have a fitted effect of over 60% in size
How it was run: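 CHO cells carrying TET-inducible ROR-gamma and an ROR response element–luciferase reporter were exposed to compound, then induced with doxycycline. After 16hr at 37C, luminescence was read; lower signal indicates antagonism.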

[16] = qHTS assay for small molecule antagonists of the retinoid-related orphan receptor gamma (ROR-gamma) signaling pathway - cell viability counter screen (AID 720652; active = well fitted curve in the direction sought with a large enough effect in the repeat runs; an effect the other way counts as inactive or inconclusive;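 note: compound exposure lasted 16 hr before ATP read; % is set by controls: 0 for no effect and ±100 for the full control effect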); conditions: RORgamma reporter cell line viability counter screen; series mostly up to 92.2 µM
How it was run: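 Counter screen in CHO cells carrying TET-inducible ROR-gamma and an ROR response element-luciferase reporter; cells plated 5 hr, compound pinned, doxycycline added, then 16 hr at 37 C. Viability read as intracellular ATP by CellTiter-Glo luminescence.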

[17] = qHTS assay for cell viability of the p53RE-bla HCT-116 cell line (AID 743292); conditions: p53RE-bla HCT-116 viability, ATP luminescence, 16 h; series mostly up to 95 µM; note: % is set by controls: 0 for no effect and ±100 for the full control effect; nearly all actives have a fitted effect of over 55% in size
How it was run: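 Readout: CellTiter-Glo luminescence after 30 min RT. Treatment: compounds in DMSO, 16 h, 37 C. Cells: CellSensor p53RE-bla HCT-116, 4,000/well, preincubated 5 h.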

[18] = target: Nuclear receptor subfamily 1 group I member 2 (Rattus norvegicus) (UniProt Q9R1A7); assay: qHTS assay for small molecule activators of the rat pregnane X receptor (rPXR) signaling pathway (AID 651751; call rule not given here; note: 0% is about no effect); conditions: rPXR reporter cells, luciferase (One-Glo), 24 h
[19] = Cell Viability - LYMP2-016 (AID 984); conditions: LYMP2-016 lymphoblastoid cell viability, qHTS; series mostly up to 92.2 µM; note: % is set by controls: 0 for no effect and ±100 for the full control effect; nearly all actives have a fitted effect of over 55% in size
How it was run: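 Cells were seeded at 2500 per well and rested 5 hr before a 24 hr compound exposure at 37 C. Viability was then gauged as cellular ATP by luciferase luminescence, with AC50 values fitted to the Hill equation.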

[20] = qHTS assay for small molecule agonists of the antioxidant response element (ARE) signaling pathway measured by Nrf2-dependant transcriptional activity - cell viability counter screen (AID 720653; active = well fitted curve in the direction sought with a large enough effect in the repeat runs; an effect the other way counts as inactive or inconclusive; note: % is set by controls: 0 for no effect and ±100 for the full control effect); conditions: ARE-bla HepG2 viability, CellTiter-Glo ATP luminescence, 16 h; hits give low values
How it was run: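 ARE-bla HepG2 cells (2,000/well) rested 5 hrs at 37C/5% CO2, then exposed to compounds in DMSO for 16 hrs. Viability was read in the same wells as intracellular ATP by luminescence, 30 min at room temperature after reagent addition.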

Chain of Peroxisome proliferator-activated receptor alpha (Homo sapiens) (Q07869 whole entry, looked up): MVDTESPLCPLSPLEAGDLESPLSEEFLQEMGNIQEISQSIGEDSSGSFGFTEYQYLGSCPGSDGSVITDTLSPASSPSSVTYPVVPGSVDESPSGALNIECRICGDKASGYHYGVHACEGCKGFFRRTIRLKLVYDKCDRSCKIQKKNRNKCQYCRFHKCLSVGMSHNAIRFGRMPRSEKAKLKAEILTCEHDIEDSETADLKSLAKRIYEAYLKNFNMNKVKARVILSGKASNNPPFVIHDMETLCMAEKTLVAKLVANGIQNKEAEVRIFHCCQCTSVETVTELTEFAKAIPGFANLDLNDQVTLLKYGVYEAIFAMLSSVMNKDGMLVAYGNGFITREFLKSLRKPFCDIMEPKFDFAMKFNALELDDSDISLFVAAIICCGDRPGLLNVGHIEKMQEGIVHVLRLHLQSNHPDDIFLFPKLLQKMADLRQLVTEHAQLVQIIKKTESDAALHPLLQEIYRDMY
Chain of Vitamin D3 receptor (Homo sapiens) (P11473 whole entry, looked up): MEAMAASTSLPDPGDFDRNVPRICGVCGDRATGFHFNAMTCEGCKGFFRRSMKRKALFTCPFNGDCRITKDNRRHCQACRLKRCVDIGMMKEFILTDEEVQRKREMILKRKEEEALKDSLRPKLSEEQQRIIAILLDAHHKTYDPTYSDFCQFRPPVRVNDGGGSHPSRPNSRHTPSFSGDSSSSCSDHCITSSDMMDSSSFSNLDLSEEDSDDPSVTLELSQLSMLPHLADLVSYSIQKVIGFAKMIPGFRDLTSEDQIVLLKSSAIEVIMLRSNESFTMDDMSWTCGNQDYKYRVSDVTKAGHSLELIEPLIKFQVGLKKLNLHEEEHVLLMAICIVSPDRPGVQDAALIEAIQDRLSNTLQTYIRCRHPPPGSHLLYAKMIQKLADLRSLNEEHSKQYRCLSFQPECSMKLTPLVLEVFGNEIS
Chain of Nuclear receptor ROR-gamma (Homo sapiens) (P51449 whole entry, looked up): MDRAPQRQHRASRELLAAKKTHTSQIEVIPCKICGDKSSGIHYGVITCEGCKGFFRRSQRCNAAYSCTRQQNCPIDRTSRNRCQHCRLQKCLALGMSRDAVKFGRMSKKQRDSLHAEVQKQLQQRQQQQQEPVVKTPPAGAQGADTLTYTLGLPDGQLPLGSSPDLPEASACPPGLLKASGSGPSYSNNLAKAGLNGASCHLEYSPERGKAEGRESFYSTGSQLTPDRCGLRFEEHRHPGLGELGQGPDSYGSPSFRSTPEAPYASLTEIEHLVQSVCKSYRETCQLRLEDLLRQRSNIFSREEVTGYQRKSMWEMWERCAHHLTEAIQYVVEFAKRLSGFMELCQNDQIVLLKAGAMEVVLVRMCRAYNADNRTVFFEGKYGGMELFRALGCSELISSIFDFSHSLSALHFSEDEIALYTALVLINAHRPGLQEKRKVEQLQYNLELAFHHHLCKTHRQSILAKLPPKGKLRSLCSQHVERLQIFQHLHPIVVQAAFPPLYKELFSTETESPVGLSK
Chain of Nuclear receptor subfamily 1 group I member 2 (Rattus norvegicus) (Q9R1A7 whole entry, looked up): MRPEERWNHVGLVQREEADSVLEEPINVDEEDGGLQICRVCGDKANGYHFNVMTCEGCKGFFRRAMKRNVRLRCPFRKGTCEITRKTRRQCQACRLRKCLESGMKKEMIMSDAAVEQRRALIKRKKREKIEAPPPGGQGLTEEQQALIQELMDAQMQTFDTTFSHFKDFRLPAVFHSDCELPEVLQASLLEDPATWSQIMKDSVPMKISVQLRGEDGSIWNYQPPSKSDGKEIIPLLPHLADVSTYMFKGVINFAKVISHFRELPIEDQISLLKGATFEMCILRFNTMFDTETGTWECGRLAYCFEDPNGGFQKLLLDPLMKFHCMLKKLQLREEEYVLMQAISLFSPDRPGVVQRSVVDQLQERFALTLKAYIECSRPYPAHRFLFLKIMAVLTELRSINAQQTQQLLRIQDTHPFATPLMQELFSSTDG

Brc1cccc(-c2ccccc2)c1
inactive: Potency [1] > 92 µM | Potency [2] | Potency [3] | outcome [4] | Potency [5] | outcome [6] | outcome [7] | outcome [8] | Potency [9] | Potency [10] | Potency [11] | outcome [12] | Potency [13] | max response [14] -1.43% | Potency [15] | Potency [16] | Potency [17] | max response [18] 2.39%

C=CCOCC1CO1 (stereo not drawn)
inactive: Potency [1] > 92 µM | Potency [2] | Potency [3] | outcome [4] | outcome [6] | outcome [8] | Potency [19] | Potency [10] | outcome [12] | Potency [15] | Potency [16] | max response [20] 2.37% | Potency [17] | max response [18] -1.61%

ClCCBr
inactive: Potency [1] > 92 µM | Potency [2] | outcome [4] | Potency [5] | outcome [6] | outcome [7] | Potency [9] | Potency [19] | Potency [10] | Potency [11] | Potency [13] | max response [14] 0.115% | Potency [15] | Potency [16] | max response [20] -7.21% | max response [18] -0.231%

COc1ccccc1N
inactive: Potency [1] > 92 µM | Potency [2] | Potency [3] | outcome [4] | outcome [6] | outcome [7] | outcome [8] | Potency [9] | Potency [19] | Potency [10] | Potency [11] | Potency [13] | max response [14] -0.908% | Potency [15] | Potency [16] | Potency [17] | max response [18] 20.9%

Oc1cc(Cl)cc(Cl)c1
inactive: Potency [1] > 92 µM | Potency [2] | Potency [3] | Potency [5] | outcome [6] | outcome [7] | Potency [9] | Potency [19] | Potency [11] | outcome [12] | max response [14] 5.88% | Potency [15] | Potency [16] | Potency [17] | max response [18] 0.776%

CCOP(=S)(OCC)Oc1nc(Cl)c(Cl)cc1Cl
inactive: Potency [1] > 92 µM | Potency [2] | Potency [3] | outcome [4] | Potency [5] | outcome [6] | outcome [7] | outcome [8] | Potency [9] | Potency [19] | Potency [10] | Potency [11] | outcome [12] | Potency [13] | max response [14] 0.508% [middle of 4 runs] | Potency [16] | max response [20] 0.0448% [middle of 4 runs] | Potency [17] | max response [18] 6.81% [middle of 4 runs]

Brc1ccc(Oc2ccc(Br)cc2Br)c(Br)c1
inactive: Potency [2] | Potency [3] | outcome [4] | outcome [6] | outcome [7] | outcome [8] | Potency [9] | Potency [19] | Potency [10] | Potency [11] | outcome [12] | Potency [13] | Potency [15] | max response [20] -0.481%
